From PubChem BioAssay (EPA / NIEHS)
Calls of active or inactive are those of the source. The calls were made as follows: active = hit-call score of the fitted dose curve at least 0.9, where 1 is the maximum; inactive = score below 0.9.

Experiments:
[1] = APR_HepG2_CellLoss_72hr: Apredica 72-hour HepG2 Assay for Cell Loss (AID 2282915); conditions: high-content imaging
Summary of the method: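 HepG2 cells were exposed for 72 hr to compounds at 0.39–200 uM (ten concentrations, duplicate) in 0.5% v/v final DMSO. Nuclei were stained with Hoechst 33342 after 3.7% formaldehyde fixation, imaged at 20x, and counted; fits bidirectional versus DMSO.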

[2] = APR_HepG2_MitoMembPot_72hr: Apredica 72-hour HepG2 Assay for Mitochondrial Membrane Potential (AID 2282917); conditions: imaging, actives raise or lower the signal
Summary of the method: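 HepG2 cells exposed 72 h to compounds at 0.39–200 uM (0.5% v/v DMSO, duplicates); MitoTracker Red CMXRos 250 nM loaded 30 min before 3.7% formaldehyde fixation, imaged by HCS fluorescence. Bidirectional fit versus DMSO.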

[3] = APR_HepG2_MitoticArrest_72hr: Apredica 72-hour HepG2 Assay for Mitotic Arrest (AID 2282918); conditions: high-content imaging, actives raise or lower the signal
Summary of the method: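 Using high-content imaging of fixed HepG2 cells, phospho-histone H3 signal was measured following a 72 hr incubation with ten-point compound dilutions up to 200 uM. DMSO served as the negative control and baseline for bidirectional curve fitting.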

[4] = APR_HepG2_MicrotubuleCSK_72hr: Apredica 72-hour HepG2 Assay for Microtubule CSK Stabilty (AID 2282919); conditions: HepG2 microtubule cytoskeleton, high-content imaging, actives raise or lower the signal
Summary of the method: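 Ten-point dosing (0.39–200 uM, 0.5% DMSO) of HepG2 for 72 hr, with taxol as the cytoskeletal positive control. The cells were formaldehyde-fixed and then stained with alpha-tubulin/Cy5 and Hoechst. Imaging at 20x used a −2 um Z offset for tubulin.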

[5] = APR_HepG2_P-H2AX_24hr: Apredica 24-hour HepG2 Assay for H2AX Phosphorylation (AID 2282920); conditions: high-content imaging, actives raise or lower the signal
Summary of the method: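 Human HepG2 liver cells, treated 24 hr with test chemicals (0.39–200 uM, final DMSO 0.5% v/v), are fixed and co-stained for phospho-H2A.x and c-Jun with Hoechst. Imaged intensity is fitted in both directions against DMSO controls.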

[6] = APR_HepG2_StressKinase_72hr: Apredica 72-hour HepG2 Assay for Stress Kinase (AID 2282921); conditions: HepG2 stress kinase (phospho-c-Jun) imaging, actives raise or lower the signal
Summary of the method: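 Stress kinase signal reflects nuclear phospho-c-Jun staining in fixed, permeabilized cells exposed 72 h to compound at 0.39–200 uM; DMSO-normalized, fitted for increases or decreases.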

[7] = APR_HepG2_StressKinase_24hr: Apredica 24-hour HepG2 Assay for Stress Kinase (AID 2282922); conditions: HepG2 stress kinase (phospho-c-Jun) imaging, actives raise or lower the signal
Summary of the method: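 After 24 hr compound treatment (up to 200 uM, final DMSO 0.5% v/v), HepG2 cells are fixed and multiplex-labeled; phospho-c-Jun intensity is captured by high-content fluorescence imaging and analyzed relative to DMSO.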

[8] = APR_HepG2_p53Act_72hr: Apredica 72-hour HepG2 Assay for p53 Activation (AID 2282923); conditions: high-content imaging, actives raise or lower the signal;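 also: average cellular p53 protein immunofluorescence intensity in HepG2 cells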
Summary of the method: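 Fixed-cell p53 staining (sheep primary, Cy5 secondary) measured by fluorescence imaging following 72 hr treatment at 0.39–200 uM in 0.5% DMSO; DMSO served as negative control and baseline.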

[9] = APR_HepG2_MitoMass_72hr: Apredica 72-hour HepG2 Assay for Mitochondrial Mass (AID 2282924); conditions: high-content imaging, actives raise or lower the signal;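 also: MitoTracker Red CMXRos stain intensity per cell imaged as mitochondrial mass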
Summary of the method: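 Steps: treat HepG2 72 hr (0.39–200 uM, duplicate wells); load MitoTracker Red CMXRos, 250 nM, 30 min; fix with 3.7% formaldehyde, permeabilise with 0.5% Triton X-100; capture images, nuclei via Hoechst 33342; fit bidirectionally against DMSO.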

[10] = APR_HepG2_NuclearSize_72hr: Apredica 72-hour HepG2 Assay for Nuclear Size (AID 2282925); conditions: high-content imaging, actives raise or lower the signal
Summary of the method: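 Compounds (0.39–200 uM, final DMSO 0.5%) were applied to HepG2 for 72 hr. Cells were then formaldehyde-fixed, permeabilized and labelled with Hoechst 33342. Nuclear diameter was quantified from six images per well.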

[11] = ATG_CRE_CIS: Attagene CIS-FACTORIAL HepG2 Assay for human cAMP Responsive Element (CRE) binding protein 3 (AID 2282926); conditions: HepG2 CRE cis-reporter, Attagene multiplexed mRNA; actives raise or lower the signal
Summary of the method: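 Liver-derived HepG2, transfected with a CRE-containing reporter panel, exposed 24 h; transcript levels sized and quantified by capillary electrophoresis of labelled amplicons; signal changes either way referenced to vehicle.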

[12] = molecular target: CCAAT/enhancer-binding protein beta (Homo sapiens) (UniProt P17676); assay: ATG_C_EBP_CIS: Attagene CIS-FACTORIAL HepG2 Assay for human CCAAT/Enhancer Binding Protein (C/EBP) beta (AID 2282927); conditions: HepG2 Attagene cis-factorial transcription factor reporter; actives raise or lower the signal
Chain of CCAAT/enhancer-binding protein beta (Homo sapiens) (P17676 whole entry, looked up): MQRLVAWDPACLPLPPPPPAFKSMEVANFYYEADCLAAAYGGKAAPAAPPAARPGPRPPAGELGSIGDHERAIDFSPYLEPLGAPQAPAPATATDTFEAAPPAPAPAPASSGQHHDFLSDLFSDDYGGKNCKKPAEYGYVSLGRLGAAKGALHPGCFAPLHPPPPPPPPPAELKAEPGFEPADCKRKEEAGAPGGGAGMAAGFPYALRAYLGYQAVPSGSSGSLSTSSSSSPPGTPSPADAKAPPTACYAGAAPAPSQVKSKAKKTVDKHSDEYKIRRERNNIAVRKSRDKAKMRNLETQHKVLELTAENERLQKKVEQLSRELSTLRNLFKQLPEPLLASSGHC
Summary of the method: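 RT-PCR/capillary electrophoresis fluorescence of reporter mRNA, 24 h post-dose, in HepG2 cells carrying transfected cis-promoter reporter units. Bidirectional curve fitting against DMSO baseline captures gain or loss of signal.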

[13] = ATG_CMV_CIS: Attagene CIS-FACTORIAL HepG2 Assay for human CMV (Internal Marker) (AID 2282928); conditions: HepG2 CMV promoter reporter, transcription factor profiling; actives raise or lower the signal;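 also: endpoint acts as a background internal control marker rather than a target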
Summary of the method: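 Fluorescence intensity of RT-PCR-derived reporter fragments, resolved by capillary electrophoresis, gives the signal. HepG2 liver cells bearing transfected cis-element reporters were treated 24 h; activity in either direction was fit relative to DMSO-treated controls.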

[14] = ATG_DR4_LXR_CIS: Attagene CIS-FACTORIAL HepG2 Assay for human Liver X Receptor (LXR), DR4 submotif (AID 2282929); conditions: HepG2 Attagene DR4 cis-reporter, mRNA transcription; actives raise or lower the signal
Summary of the method: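 HepG2, transient MRTU transfection, cis-element (DR4) promoter; 24 h compound exposure; total RNA → oligo(dT) RT → PCR → 6-FAM primer extension → HpaI cut → CE. Gain/loss vs DMSO, bidirectional fit.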

[15] = ATG_AP_1_CIS: Attagene CIS-FACTORIAL HepG2 Assay for human Activator Protein 1 (AP-1) (AID 2282931); conditions: HepG2 Attagene cis-factorial AP-1 reporter mRNA; actives raise or lower the signal
Summary of the method: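 Transient MRTU transfection of HepG2 → 24 h chemical treatment → RNA isolation, RT-PCR, 6-FAM labelling, HpaI digest → capillary electrophoresis. Fit: bidirectional, DMSO negative control.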

[16] = ATG_AP_2_CIS: Attagene CIS-FACTORIAL HepG2 Assay for human Activator Protein 2 (AP-2) (AID 2282932); conditions: HepG2 AP-2 cis-reporter, Attagene transcription factor profiling; actives raise or lower the signal
Summary of the method: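 Assay in transfected HepG2 with promoter-regulated reporters, 24 h incubation after dosing. Signal is reporter mRNA fluorescence (RT-PCR, capillary electrophoresis), analysed for both increases and decreases relative to DMSO controls.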

[17] = ATG_BRE_CIS: Attagene CIS-FACTORIAL HepG2 Assay for human Bone Morphogenetic Protein (BMP) Response Element (BRE) (AID 2282933); conditions: HepG2 BMP response element reporter, Attagene transcription factor profiling; actives raise or lower the signal
Summary of the method: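 Fluorescence-labelled reporter cDNA fragments, separated by capillary electrophoresis, gave the signal for this component of a 52-readout multiplex. HepG2 cells were transfected, exposed to chemicals for 24 h, and compared with DMSO using bidirectional fitting.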

[18] = molecular target: Retinoic acid receptor alpha (Homo sapiens) (UniProt P10276); assay: ATG_DR5_RAR_CIS: Attagene CIS-FACTORIAL HepG2 Assay for human Retinoic Acid Receptor Alpha (RARE), DR5 submotif (AID 2282934); conditions: HepG2 Attagene cis-factorial RARE DR5 reporter, mRNA; actives raise or lower the signal;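 as to AC50: reporter responds to endogenous RAR alpha beta and gamma in HepG2 not RARA alone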
Chain of Retinoic acid receptor alpha (Homo sapiens) (P10276 whole entry, looked up): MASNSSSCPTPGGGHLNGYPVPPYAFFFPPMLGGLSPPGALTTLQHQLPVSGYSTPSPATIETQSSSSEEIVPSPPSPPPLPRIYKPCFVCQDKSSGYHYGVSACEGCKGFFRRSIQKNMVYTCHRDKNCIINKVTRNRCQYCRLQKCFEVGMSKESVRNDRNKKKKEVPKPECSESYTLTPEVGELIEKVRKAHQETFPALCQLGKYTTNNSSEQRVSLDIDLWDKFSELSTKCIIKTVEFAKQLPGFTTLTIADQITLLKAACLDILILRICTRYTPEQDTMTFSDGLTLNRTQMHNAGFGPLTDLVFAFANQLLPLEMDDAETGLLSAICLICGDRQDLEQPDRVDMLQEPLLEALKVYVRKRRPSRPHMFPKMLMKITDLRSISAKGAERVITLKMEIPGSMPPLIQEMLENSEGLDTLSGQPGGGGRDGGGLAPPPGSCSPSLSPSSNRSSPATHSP
Summary of the method: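 HepG2 cells transiently transfected with multiplexed reporter units under cis (DR5 RARE) promoters, so endogenous transcription factor activity is measured. After 24 h compound exposure, reporter mRNA is quantified by RT-PCR with fluorescent labelling and capillary electrophoresis; bidirectional fitting versus DMSO.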

[19] = APR_HepG2_P-H2AX_72hr: Apredica 72-hour HepG2 Assay for H2AX Phosphorylation (AID 2282916); conditions: imaging, actives raise or lower the signal;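 also: phospho-histone H2A.x immunostain intensity per cell marking DNA damage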
Summary of the method: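 Phospho-H2A.x imaging endpoint in HepG2 after 72 hr compound exposure (0.39–200 uM, duplicate wells). Activity derived by bidirectional curve fitting with DMSO as baseline.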

[20] = molecular target: Aryl hydrocarbon receptor (Homo sapiens) (UniProt P35869); assay: ATG_Ahr_CIS: Attagene CIS-FACTORIAL HepG2 Assay for human Aryl Hydrocarbon Receptor (Ahr) (AID 2282930); conditions: HepG2 AhR cis-factorial reporter transcription; actives raise or lower the signal
Chain of Aryl hydrocarbon receptor (Homo sapiens) (P35869 whole entry, looked up): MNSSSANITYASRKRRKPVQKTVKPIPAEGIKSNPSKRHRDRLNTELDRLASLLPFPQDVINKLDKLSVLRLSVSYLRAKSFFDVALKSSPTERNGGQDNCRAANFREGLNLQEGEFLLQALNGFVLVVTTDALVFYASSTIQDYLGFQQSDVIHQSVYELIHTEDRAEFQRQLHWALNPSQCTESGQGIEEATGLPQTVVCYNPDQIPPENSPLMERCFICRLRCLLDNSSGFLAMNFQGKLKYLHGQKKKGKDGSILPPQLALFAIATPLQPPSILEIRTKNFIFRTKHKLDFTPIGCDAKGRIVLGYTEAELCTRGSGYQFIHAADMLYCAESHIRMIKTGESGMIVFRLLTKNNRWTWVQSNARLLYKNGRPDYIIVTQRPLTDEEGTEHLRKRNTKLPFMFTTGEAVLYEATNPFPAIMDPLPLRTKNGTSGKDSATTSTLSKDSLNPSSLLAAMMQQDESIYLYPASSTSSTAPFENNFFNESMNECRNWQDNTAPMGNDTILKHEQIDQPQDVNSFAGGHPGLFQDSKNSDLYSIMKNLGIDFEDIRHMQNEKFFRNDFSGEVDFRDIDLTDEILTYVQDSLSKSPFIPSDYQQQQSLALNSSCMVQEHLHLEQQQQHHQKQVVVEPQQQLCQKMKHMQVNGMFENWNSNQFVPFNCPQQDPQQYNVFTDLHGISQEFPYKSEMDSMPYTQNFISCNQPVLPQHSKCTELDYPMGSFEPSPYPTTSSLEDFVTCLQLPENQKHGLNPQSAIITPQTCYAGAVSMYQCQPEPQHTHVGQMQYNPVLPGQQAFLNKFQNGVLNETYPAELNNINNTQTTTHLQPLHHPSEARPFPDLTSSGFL
Summary of the method: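 HepG2 cells transiently transfected with cis-element-driven multiplexed reporter transcription units; endogenous transcription factor activity measured as reporter mRNA 24 h after dosing. RT-PCR, 6-FAM labelling, HpaI digestion, capillary electrophoresis; bidirectional fitting versus DMSO baseline.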

Measured: AC50

CCCCCCCCN(C)C
not listed: [19] | [20]
inactive: all other assays above

COc1cc(C(C)C)c2c(c1)S(=O)(=O)N(COc1cc(=O)n3cccc(OCCN4CCCCC4)c3n1)C2=O
active: [11] 3.96 µM | [12] 3.74 µM | [13] 2.2 µM | [14] 0.643 µM | [15] 2.24 µM | [18] 0.812 µM
not listed: [1] | [5] | [8] | [20]
inactive: all other assays above

CCCCCCCCCCCCCCO
inactive: [2] | [6] | [7] | [9] | [10] | [11] | [15]
active: [3] 90.9 µM | [4] 114 µM | [5] 101 µM | [8] 104 µM | [12] 74.3 µM | [13] 29.4 µM | [14] 78 µM | [16] 166 µM | [17] 166 µM

CCN(CC)C(=S)SSC(=S)N(CC)CC
active: [2] 37.4 µM | [3] 23.5 µM | [4] 60.7 µM | [5] 7.04 µM | [6] 31 µM | [7] 87.4 µM | [8] 12 µM | [9] 14.4 µM | [11] 76 µM | [13] 173 µM | [15] 25.8 µM | [17] 142 µM
inactive: [10] | [12] | [20] | [16]

CNC(C)=O
not listed: [1] | [8] | [19] | [20]
inactive: all other assays above

CC1(C)C(=O)N(Cl)C(=O)N1Cl
not listed: [1] | [2] | [3] | [4] | [5] | [9] | [18] | [20]
inactive: all other assays above

Cc1ncc([C@@H](CCCCCCc2ccc3c(n2)NCCC3)CC(=O)O)cn1
active: [19] 0.0391 µM | [3] 0.0971 µM | [4] 0.534 µM | [5] 0.0459 µM | [10] 0.0398 µM | [15] 0.0172 µM
not listed: [1] | [8] | [18]
inactive: all other assays above

CC(C)CC(C)O (centres undefined)
not listed: [1] | [8] | [20]
inactive: all other assays above

Nc1ccn([C@@H]2O[C@H](CO)[C@@H](O)[C@@H]2O)c(=O)n1
active: [3] 0.177 µM | [5] 0.0979 µM | [10] 0.0394 µM
not listed: [1] | [8] | [19] | [20]
inactive: all other assays above

CC(C)c1nnc2ccc(-c3ocnc3-c3cc(F)ccc3F)cn12
not listed: [1] | [4] | [5] | [10] | [20]
inactive: all other assays above

Cn1cc[nH]c1=S
not listed: [1] | [5] | [14]
inactive: all other assays above

O=C(O)c1cccc(C(=O)O)c1
not listed: [1] | [2] | [3] | [4] | [5] | [8] | [9]
inactive: all other assays above

CCc1ccc(O)c(C(C)(C)C)c1
active: [19] 79.6 µM | [3] 81.3 µM | [6] 84.8 µM | [8] 71.6 µM | [13] 43 µM | [15] 43.7 µM
not listed: [1] | [18] | [20]
inactive: all other assays above

OCCNCCO
not listed: [1] | [5] | [8]
inactive: all other assays above

OCC(CO)(CO)CO
not listed: [5] | [8] | [19] | [20]
inactive: all other assays above
